Experimental data from the supplement of paper PMC12632987.
In all, about 4,500 sequences were measured (“median log2 fold change of GCK-ALFA target abundance (FLAG IP / Myc IP barcode read proportion)”: median about 0.078, lowest 2% from about -0.6 on). The sample as a whole holds a higher share of the lowest values than the screen did.

B1: GBRAP_125_2964 (protein)
chain: SEEEDLEALATLAKALGFDEDDVEEAVRLARKFGFKNTLIALFLAEGYDEVADLVEKLTEEEAKEVLKRLAEEIKKNPELTPEEVVKLAKELFEEVIAKK
B2: GBRAP_160_4000 (protein)
chain: MEEIEELKEEIEEIIDETIAAMEGLTPEERLTLVRGMVGEIIQLVEDSPAVSDEAEDEIAELGDELVEEVEANRDAPLEVWRELLERFLEEIKKILDKEE
B3: GBRAP_11_2888 (protein)
chain: KKEKLKELAELARKIAELIEKLLEEGTDNEELLKEIEKLLKELEKLTKEYADKGSQKLTEIAKELFKKALEDPENRKEYLEELLAAVRVLEGDYLLEYEE
B4: GBRAP_128_3538 (protein)
chain: SLEEVKKRAREVMEKIKNSSVEEAYEITKEFLEELKSLSLEEVEAAIEVLEELLPELSAEKLEAIADAMREMRPTLSPEKQRLVADLQVEALNEAEEKEE
B5: GBRAP_35_5578 (protein)
chain: EDKEMLLETVRDLAEATIEAIKEGDLDLAIALLEALLRTAELAVEELANDAEALEEIAALLERVIAAIKEHLADDPRVQALLARLEALLARTKALLAAVK
B6: GBRAP_184_5199 (protein)
chain: KVLEIEVTVSNLEEAKKKMEEILAKAKEEKADLLLILDLKTSTKEIIETIMNALGKIKKEGYAPNVLVELEGDLSDENIDLAFKLADEAGVSLVIALPEE
B7: GBRAP_11_2855 (protein)
chain: KKEKLKEIAELAKKAIELLKELLKKGVDDKELQKKIKELLEKLLELVKKYLDEASVKLAKEALESFKKSLEDPENKEKYINESLAFLEVLLGDVLLEIDE
B8: GBRAP_139_3755 (protein)
chain: SKTEEAIKEIVELVKDPNATLEEIEEKVKEIAKELDEESIKKVLKAAAEAAKSLSVERIEELEERFIKILKEEGRSEDVIDFLEGEFNEAAALSAYREEL
B9: GBRAP_196_5419 (protein)
chain: SLVQEARKINEEAEKRLKATDKEVTVVVSTGDLERHREAVEKAIDYAKEHPDELVLLVFMDDLETALEAARYAKELAEKEGVDLVVEVASRELEEHPDEE
B10: GBRAP_14_3875 (protein)
chain: MEEIKKIIDDMVAEIVAFVKEVSPEIAPEVEKRLNEIREKTLARIEETGDPLAAFDAMEEEMIAAMEEITADLPEEDRTAILAELRVRLAEARYRIDEVL
B11: GBRAP_150_3934 (protein)
chain: DLEELLLLAESVADLLDLALNEGIDRLKALKRAQELLKDLIKEADEELKEIAKKAQELIKKAIKLEEEGGEEKEIKKLLKKAQELAKELAKELEKKIEEE
B12: GBRAP_11_2819 (protein)
chain: MDEVVKELIEVLKKLAEAADKYLKEDVGDEELLKKIEELAKKALELAKKLNDPAVIREAQAILDTVEEAKKDPANREQYVANARAGARTLLANLEEEAEE
B13: GBRAP_35_5522 (protein)
chain: DSDTLTVEMLVATIEDLTLAVPDMDVETAVQIATQLIKAAEELAKDIKNNVEGLKKLRDALAKLRDALEKHYGDDPLAQQVIAQIDKLIAEIDKMIKEAK
B14: GBRAP_95_7082 (protein)
chain: EEDLETLEDLAQTAIDLYEAGFEEQAARAAKAAAEELEELGYKVADKELLTKLLTYAADLAPKYFDEEEIERWLKIAEATGAPQSIIDALRAALAAKKAA
B15: GBRAP_125_2963 (protein)
chain: SEEEDLKALATLAKALGFDEDDVAEAVELARKFGIKNTVIALFLAEGYEEVAELVEKLTEEEVREVLKELAKEIEANPDLTPEEVVELAKKLLEKKIAKK
B16: GBRAP_39_5685 (protein)
chain: EEEEEDENVVSYLEGLAAARLYETGKSLEELFEEAKKILKALAKEEPELKELIEELIELAEKKGDEAKLALIGIAVLVEEGTPLEEIKENIEKVINYFKK
B17: GBRAP_39_5686 (protein)
chain: EEEEENEDVVSYLEGLAAKYLYETGKSLEEAFEEAKKILLKLAEEHPELKELIEKLIELAEKKGEEAKLALIGIAVLVKQGTPLEEIKENIEKVIAYFES
B18: GBRAP_125_3124 (protein)
chain: AEAQALADLAAVLKALGFDDEDVAEAVELAAAHSIRGTLYAALLALGDEEGADLVAKLTEEQTKEVVAAVNAWLKAHPDATPEEVKEKLLALLKEAVAAS
B19: GBRAP_160_4816 (protein)
chain: MEKVEELLKEAEEDLLDTAEASKDLPIEDRAALLRAEGYTSILELKEELNLSDETEDKLVAIVDELVARLLANPDLTPEEVLALVKEAYEKMKKIVLEEA

What follows are binders tested against GABARAP, O95166 (assay: median log2 fold change of GCK-ALFA target abundance (FLAG IP / Myc IP barcode read proportion) (log2 ratio); each designed protein is fused to an ALFA-tag nanobody in HEK293 cells to bring the named protein to FLAG-tagged glucokinase (GCK); Myc marks an untargeted standard; higher = target protein stabilised (more abundant)). Conditions: target protein: 3xFLAG-MCP-GCK-ALFA reporter; HEK293 landing pad (RPLP).
How it was run: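 Sequencing of reverse-transcribed, amplified circular RNA barcodes from anti-FLAG and anti-Myc immunoprecipitates provided the readout for an ALFA-nanobody-fused binder library recombined into HEK293 landing-pad cells. Those cells were induced with 2 μg mL^−1 doxycycline, transfected with a plasmid expressing a FLAG-tagged target and a Myc-tagged standard, and lysed after 48 h. Target abundance is the per-binder median log2 ratio of FLAG to Myc barcode read proportions. Only barcodes at a proportion of ≥10^−7 in both replicates and binders with ≥3 barcodes per replicate were kept, with a 10^−6 pseudocount added before the two replicates were pooled.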

Chain of GABARAP, O95166 (O95166 whole entry, the tested form may be a part): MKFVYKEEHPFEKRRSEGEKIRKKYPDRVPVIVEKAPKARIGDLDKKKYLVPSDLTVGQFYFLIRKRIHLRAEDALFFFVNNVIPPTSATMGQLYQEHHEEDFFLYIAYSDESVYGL

Row | Binder | median log2 fold change
1 | B1 | -0.94
2 | B2 | -0.0825
3 | B3 | -0.0328
4 | B4 | 0.273
5 | B5 | -0.85
6 | B6 | -0.0295
7 | B7 | 0.193
8 | B8 | 0.234
9 | B9 | 0.0489
10 | B10 | 0.256
11 | B11 | 0.0862
12 | B12 | 0.324
13 | B13 | -0.0356
14 | B14 | 0.268
15 | B15 | -0.725
16 | B16 | -0.604
17 | B17 | 0.293
18 | B18 | -0.452
19 | B19 | 0.0572
